Measured values from PubChem BioAssay (NCATS).
Results filed as inconclusive are left out. A call without a number means that no potency is given here. Calls of active or inactive are those of the source. The call rests on the fitted dose curve; in most records, active means well fitted inhibition curve with a large enough effect; inconclusive means small, poorly fitted or top-dose-only effect; inactive means flat fitted curve, though single readings scatter.

Columns and labels:
Test in all cases: qHTS profiling for inhibitors of Plasmodium falciparum proliferation (AID 504749); further: nearly all actives have a fitted effect of over 60% in size
Conditions in all cases: P. falciparum in erythrocytes, SYBR Green DNA, 72 h; series mostly up to 28.7 µM
CP269 = test system: CP269
Outline: (§1)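 In a 72 h erythrocytic culture (37 C, humidified, 5% CO2) at 2.5% hematocrit and 0.3% starting parasitemia, compounds were tested; SYBR Green I in detergent lysis buffer stained parasite DNA overnight.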

CP286 = test system: CP286
Outline: as §1

CP291 = test system: CP291
Outline: as §1

CP297 = test system: CP297
Outline: as §1

CP305 = test system: CP305
Outline: as §1

CP315 = test system: CP315
Outline: as §1

CP325 = test system: CP325
Outline: as §1

CP329 = test system: CP329
Outline: as §1

CP335 = test system: CP335
Outline: as §1

DFO2036 = test system: DFO2036
Outline: as §1
Potency means the concentration at half of the fitted maximal effect.

Compound | Potency (CP269) | Potency (CP286) | Potency (CP291) | Potency (CP297) | Potency (CP305) | Potency (CP315) | Potency (CP325) | Potency (CP329) | Potency (CP335) | Potency (DFO2036)
Cc1ccc(N=CN(C)C=Nc2ccc(C)cc2C)c(C)c1 | inactive | inactive | inactive | inactive | inactive | inactive | inactive | inactive | inactive | inactive
CC(C)NCC(O)c1ccc(N)c(C#N)c1 (stereo not drawn) | inactive | inactive | inactive | inactive | inactive | inactive | inactive | inactive | inactive | inactive
C[C@]12CC[C@H]3[C@@H](CC=C4C[C@@H](O)CC[C@@]43C)[C@@H]1CC[C@@H]2O | inactive | inactive | inactive | inactive | inactive | inactive | inactive | inactive | inactive | inactive
NC(=O)CN1CCCC1=O | inactive | inactive | inactive | inactive | inactive | inactive | inactive | inactive | inactive | inactive
Cc1c(Cl)c(=O)oc2cc(OP(=O)(OCCCl)OCCCl)ccc12 | 12 µM (active) | 11.2 µM (active) | 7.57 µM (active) | 12 µM (active) | 6.75 µM (active) |  | 13.5 µM (active) | 12 µM (active) |  | 10 µM (active)
CC(C)(O)C(Cl)(Cl)Cl | 4.26 µM (active) | 5.62 µM (active) | 15.1 µM (active) |  | 6.01 µM (active) |  | 12 µM (active) |  | 2.39 µM (active) | 3.55 µM (active)
CN1C(=O)CN=C(c2ccccc2)c2cc([N+](=O)[O-])ccc21 | inactive | inactive | inactive | inactive | inactive | inactive |  | inactive |  | inactive
C#C[C@]1(O)CC[C@H]2[C@@H]3CCC4=CC(=O)CCC4=C3C=C[C@@]21CC |  |  |  |  |  | inactive |  |  |  | 
O=C(NC(=O)c1c(F)cccc1F)Nc1cc(Cl)c(OC(F)(F)C(F)C(F)(F)F)cc1Cl (stereo not drawn) | inactive |  | inactive | inactive | inactive | inactive | inactive | inactive |  | 
Oc1ccc2[nH]cc(CCCCN3CC=C(c4ccccc4)CC3)c2c1 |  |  |  | 15.1 µM (active) |  | 16.9 µM (active) |  |  |  | 10 µM (active)
CC[C@]1(O)CC[C@H]2[C@@H]3CCC4=CCCC[C@@H]4[C@H]3CC[C@@]21C | inactive | inactive | inactive | inactive |  | inactive | inactive | inactive | inactive | 
Clc1ccc(CO/N=C(\Cn2ccnc2)c2ccc(Cl)cc2Cl)c(Cl)c1 | 13.5 µM (active) | 5.62 µM (active) | 12 µM (active) | 4.78 µM (active) | 13.5 µM (active) |  | 13.5 µM (active) |  | 6.01 µM (active) | 3.98 µM (active)
Oc1c(Br)cc(Br)cc1Br | inactive | inactive | inactive |  | inactive | inactive | inactive | inactive | inactive | inactive
C[C@]12C=CC(=O)C=C1CC[C@@H]1[C@@H]2CC[C@@]2(C)[C@H]1CC[C@]2(C)O |  | inactive |  | 19 µM (active) |  |  |  |  | inactive | inactive
CNC(=O)Oc1cccc2ccccc12 | inactive | inactive | inactive |  | inactive |  | inactive | inactive | inactive | inactive
N#Cc1nn(-c2c(Cl)cc(C(F)(F)F)cc2Cl)c(N)c1S(=O)C(F)(F)F (stereo not drawn) | 15.1 µM (active) | 5.01 µM (active) | 6.75 µM (active) | 10.7 µM (active) | 7.57 µM (active) |  |  | 7.57 µM (active) | 13.5 µM (active) | 
c1cc2c(c(N3CCNCC3)c1)OCCO2 | inactive | inactive | inactive |  | inactive | inactive | inactive | inactive | inactive | inactive
COc1ccc(C(=O)N2CCCC2=O)cc1 | inactive | inactive |  |  | inactive | inactive | inactive | inactive | inactive | inactive

Compound | Potency (CP269) | Potency (CP286) | Potency (CP291) | Potency (CP297) | Potency (CP305) | Potency (CP315) | Potency (CP325) | Potency (CP329) | Potency (CP335) | Potency (DFO2036)
C[N+]1(CCC(C(N)=O)(c2ccccc2)c2ccccc2)CCCCC1 | inactive | inactive | inactive | inactive | inactive | inactive |  | inactive | inactive | inactive
CN1CCc2cc(Cl)c(O)cc2[C@H]2c3ccccc3CC[C@@H]21 |  | 11.2 µM (active) |  |  |  | inactive | inactive |  | 8.49 µM (active) | 
Nc1ccc(N)cc1 |  | inactive |  |  |  | inactive |  | inactive |  | 
OC(c1ccccc1)(c1ccccc1)C1CCNCC1 | inactive | inactive | inactive | inactive | inactive | inactive | inactive | inactive | inactive | inactive
CC(Cc1ccccc1)NCc1ccccc1Cl (stereo not drawn) |  | inactive |  | inactive | inactive | inactive |  | inactive |  | inactive
C[C@]12Cc3nonc3C[C@@H]1CC[C@@H]1[C@@H]2CC[C@@]2(C)[C@H]1CC[C@]2(C)O | inactive | inactive | inactive | inactive | inactive | inactive | inactive | inactive |  | inactive
O=C(CCCN1CCC(n2c(=O)[nH]c3ccccc32)CC1)c1ccc(F)cc1 | 1.81 µM (active) | 2 µM (active) | 6.42 µM (active) |  | 5.1 µM (active) |  | 5.1 µM (active) |  | 1.44 µM (active) | 1.58 µM (active)
ClC1=C(Cl)C2(Cl)C(CBr)CC1(Cl)C2(Cl)Cl (stereo not drawn) | inactive | inactive | inactive | inactive | inactive | inactive | inactive | inactive |  | inactive
O=C1NCN(c2ccccc2)C12CCN(CCCOc1ccc(F)cc1)CC2 |  | 12.6 µM (active) |  | 12 µM (active) |  | inactive |  | inactive |  | 
NC(=O)OCCCc1ccccc1 | inactive | inactive | inactive | inactive | inactive | inactive | inactive | inactive | inactive | inactive
CN1C[C@@H](NS(=O)(=O)N(C)C)C[C@@H]2c3cccc4c3c(cn4C)C[C@H]21 |  |  | inactive |  | inactive | inactive | inactive |  |  | inactive
C[N+](C)(C)CCOC(=O)C(O)(c1ccccc1)c1ccccc1 | inactive | inactive | inactive | inactive | inactive | inactive | inactive | inactive | inactive | inactive
COc1ccc(CN2CCNCC2)c(OC)c1OC |  | inactive | 5.1 µM (active) |  |  |  |  |  | inactive | inactive
CCN(CC)CCOC(=O)C(C)(c1ccccc1)c1ccccc1 |  |  |  |  |  | inactive |  |  | 4.78 µM (active) | 
OC(O)C(Cl)(Cl)Cl | inactive | inactive | inactive |  | inactive | inactive | inactive | inactive | inactive | inactive
C=CCOC(Cn1ccnc1)c1ccc(Cl)cc1Cl (stereo not drawn) | 15.1 µM (active) | 11.2 µM (active) | 12 µM (active) | 6.75 µM (active) |  | 16.9 µM (active) | 15.1 µM (active) |  |  | 12.6 µM (active)
CC(C)C(Br)C(=O)NC(N)=O (stereo not drawn) | inactive | inactive | inactive | inactive | inactive | inactive | inactive | inactive | inactive | inactive
